# Measurements reported in PubChem BioAssay (NCI).
# About 83,000 compounds went through this panel and 20% of them were active in at least one assay; those are over-represented in the sample as a whole.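 In brief: 96-well plates, 48 h treatment, single concentration, percent growth endpoint.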 Unmarked numbers belong to inactive results. Calls of active or inactive are those of the source. The calls were made as follows: active = growth percent below 10; inactive = the rest.
# Experiments:
# Assay in all cases: NCI-60 one-dose screen, 48 h (100 = growth as untreated, 0 = no growth, -100 = all killed)
# Conditions in all cases: 10 µM unless noted
# [1] = tested on: DU-145 prostate
# [2] = tested on: K-562 leukemia
# [3] = tested on: MALME-3M melanoma
# [4] = tested on: MDA-MB-231 breast
# [5] = tested on: RXF 393 renal
# [6] = tested on: SF-268 CNS
# [7] = tested on: SF-295 CNS
# [8] = tested on: SF-539 CNS
# [9] = tested on: UACC-257 melanoma
# [10] = tested on: M14 melanoma
# [11] = tested on: HCT-15 colon
# [12] = tested on: HT29 colon
# [13] = tested on: SNB-75 CNS
# [14] = tested on: SNB-19 CNS
# [15] = tested on: U251 CNS
# [16] = tested on: PC-3 prostate
# [17] = tested on: SK-MEL-5 melanoma
# [18] = tested on: UACC-62 melanoma
# [19] = tested on: LOX IMVI melanoma
# [20] = tested on: SK-MEL-28 melanoma
SMILES,growth [1],growth [2],growth [3],growth [4],growth [5],growth [6],growth [7],growth [8],growth [9],growth [10],growth [11],growth [12],growth [13],growth [14],growth [15],growth [16],growth [17],growth [18],growth [19],growth [20]
CCCCC1COc2cccc3c(SCC(=O)N(C)c4cccc5ccccc45)cc[n+]1c23 (stereo not given),105%,88.4%,107%,110%,115%,112%,96.5%,96.7%,101%,82.8%,94.3%,103%,104%,98.7%,99.3%,95.8%,98.5%,99.9%,91.2%,111%
O=C(C[Si](CC(=O)c1cccc(C(F)(F)F)c1)CC(=O)c1cccc(C(F)(F)F)c1)c1cccc(C(F)(F)F)c1,33.2%,4.55% (active),77.2%,86.3%,102%,40%,2.69% (active),107%,81.8%,89.4%,99.1%,62.8%,90.8%,101%,51.6%,-14.7% (active),99.8%,66.7%,73.2%,98.6%
CCOC(=O)c1cnn(CC(O)c2ccc(F)cc2)c1NC(=O)Nc1ccccc1F (stereo not given),102%,97.5%,93.3%,91.2%,108%,99%,91.6%,95.1%,107%,93%,103%,117%,82.2%,98.3%,97.8%,81.5%,75.9%,73.8%,101%,101%
O=C1/C(=C/c2ccccc2F)CNC/C1=C\c1ccccc1F,-11.6% (active),5.7% (active),-9.46% (active),-2.14% (active),-86.2% (active),-11.4% (active),-17.3% (active),-33% (active),-46.1% (active),-47.3% (active),-0.826% (active),-35.4% (active),32.5%,3.94% (active),-85.3% (active),4.63% (active),-88.4% (active),-58.3% (active),-83.5% (active),-91.1% (active)
Cc1ccc(NS(=O)(=O)c2ccc(-c3cnc(C4CC4)o3)cc2)cc1,49.7%,14.6%,47.9%,44.7%,26.5%,50.1%,19.9%,26.7%,55.1%,9.71% (active),17.5%,12%,18.8%,37.6%,39.9%,49.7%,15%,27.3%,39.2%,53.9%
COc1cc(/C=C/C(=O)CC(=O)/C=C/c2cc(Br)c(OC)c(OC)c2)cc(Br)c1OC,108%,73.3%,96.6%,101%,114%,104%,102%,102%,93.1%,96.9%,109%,103%,93.7%,99.8%,105%,105%,108%,101%,97.8%,106%
COc1ccc(C2=NOC(CC(=O)N(CCO)CCO)C2)cc1OC1CCCC1 (stereo not given),105%,121%,111%,103%,102%,97%,97.1%,104%,102%,92.2%,98.6%,110%,86.5%,97%,97.5%,95.5%,94.1%,100%,103%,119%
COc1ccc2nc(-n3nc(C)cc3C)c(-n3nc(C)cc3C)nc2c1,128%,114%,108%,103%,104%,119%,98.7%,107%,119%,102%,102%,100%,116%,102%,106%,105%,100%,105%,101%,107%
